Screening data: PubChem BioAssay, National Center for Advancing Translational Sciences (NCATS)
A selection: hits, their analogues and other compounds. The true share with any hit is near 2.4%.
D2 ag-1 – agonists of human D2 dopamine receptor. hit rate 0.53% among 340,000. AID 485358. activation, % at 2 µM. HEK293 T-REx D2 cells, calcium flux agonist mode. P14416;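 active = activation over 3 SD above normal in the single-dose calcium agonist read, cut at about 30% in these data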; also: 0% is about no effect
Target sequence (P14416 whole entry, looked up): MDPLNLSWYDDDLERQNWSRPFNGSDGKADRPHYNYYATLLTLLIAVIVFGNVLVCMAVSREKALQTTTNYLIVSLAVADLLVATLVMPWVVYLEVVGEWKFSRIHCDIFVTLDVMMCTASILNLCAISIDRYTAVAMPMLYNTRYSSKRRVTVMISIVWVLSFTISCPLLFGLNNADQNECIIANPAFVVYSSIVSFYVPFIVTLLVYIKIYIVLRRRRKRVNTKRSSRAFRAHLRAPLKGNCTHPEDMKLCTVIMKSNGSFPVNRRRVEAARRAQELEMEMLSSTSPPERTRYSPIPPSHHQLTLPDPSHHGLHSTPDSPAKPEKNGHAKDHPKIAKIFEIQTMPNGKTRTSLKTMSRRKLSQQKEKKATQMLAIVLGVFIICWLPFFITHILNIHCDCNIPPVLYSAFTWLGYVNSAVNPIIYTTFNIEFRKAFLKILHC
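Tetracycline-induced HEK293 T-REx cells with force-coupled D2 receptor, plated overnight at 30 C, loaded with no-wash calcium dye. After a 10 s baseline, compound was pin-added and calcium flux read kinetically for 180 s; calcium rises flagged agonists.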
D2 PAM-1 – potentiates the human D2 dopamine receptor allosterically. P14416. DiscoveRx D2 beta-arrestin cells, luminescence, 90 min; 100% = 57 uM dopamine signal. potentiation, % (no concentration beside the values). hit rate 0.23% among 360,000; in the data active = potentiation above about 50%; inconclusive = mostly about 30% to 49%
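PathHunter D2 cells, attached overnight at 37 deg C, received compound in DMSO plus dopamine at EC20 (50 nM final) for 90 min at 37 deg C. Beta-arrestin recruitment was read as luminescence after 1 h with detection reagent at ambient temperature.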
D2 ag-2 – agonists of human D2 dopamine receptor (beta-arrestin). DiscoveRx PathHunter D2 beta-arrestin, luminescence, 90 min; 100% = 57 uM dopamine signal. hit rate 0.084% among 360,000. activation, % (test concentration not listed). P14416; in the data active = activation above about 40%; inconclusive = between about 15% and that limit
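Agonist mode: compounds alone added to overnight-plated D2 PathHunter cells for 90 min at 37 C, with 57 uM final dopamine (EC100) defining full response. Beta-arrestin recruitment detected by chemiluminescent reagent, read after 1 h at ambient temperature.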
D2 PAM-2 – D2 dopamine receptor (human) potentiation | P14416 | HEK293 T-REx D2, calcium flux, EC20 dopamine potentiation | potentiation, % at 10 µM | hit rate 0.34% among 340,000 | AID 485347;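 active = potentiation over 3 SD above the plate norm, cut at about 30% in these data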; also: 0% is about no effect
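Tetracycline-induced Hek293 Trex D2 cells, force-coupled to calcium, loaded with no-wash calcium dye. Compound added with 180 s kinetic read for agonism, then EC20 dopamine and a further 180 s read for potentiation.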
D2 antag – antagonists of human D2 dopamine receptor | P14416 | HEK293 TREx D2 cells, calcium flux, dopamine EC80 | inhibition, % at 10 µM | hit rate 2% among 340,000 | AID 485344; in the data active = inhibition above about 30%; inactive = below that, where a call was filed; also: 0% is about no effect
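In this primary screen, negative modulation is detected by tracking calcium flux after an EC80 dopamine challenge in inducible HEK293 T-REx D2 cells preexposed to test compound for 180 s.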
* hit, by the source's call; ? = inconclusive; . = no result shown.

SMILES | D2 ag-1 | D2 PAM-1 | D2 ag-2 | D2 PAM-2 | D2 antag
Cc1cc(C)cc(OC(=O)N2CCOCC2)c1 | 0 | 11 | -3 | 9 | 38*
Cc1c(N=c2scc(-c3ccccc3)n2CCO)c(=O)n(-c2ccccc2)n1C | 24 | -5 | 0 | -4 | 1
Cc1ccc(-c2cc3nccc(-c4cc([N+](=O)[O-])ccc4O)n3n2)cc1 | 2 | . | . | 27 | .
OC(COc1cc(Cl)c(Cl)cc1Cl)CN1CCN(c2ncccn2)CC1 (stereo not given) | 26 | -31 | 11 | -22 | 37*
CC(C)(C)OC(=O)N1CCC(c2c(C(=O)N3CCN(C(=O)c4ccco4)CC3)cnn2-c2cccc(F)c2)CC1 | . | . | . | -6 | .
O=C1/C(=C\c2cc(Cl)c(O)c(Cl)c2)SC(=S)N1Cc1ccccc1 | -2 | -7 | 1 | 2 | 69*
CCCCSCCCNC(=O)c1ccc2c(c1)N(CC)C(=O)c1ccccc1S2=O (stereo not given) | 1 | -20 | -2 | -28 | 30*
C/C(=N\NC(=O)c1ccccn1)c1ccc(C(=O)O)s1 | -1 | . | . | -7 | 59*
CCN(c1ccccc1)S(=O)(=O)c1ccc(F)cc1 | -1 | -5 | -1 | -2 | 2
Fc1ccc(NC(=S)NC2CC3CCC(C2)N3Cc2ccco2)cc1 (stereo not given) | . | -16 | -3 | . | .
S=c1[nH]nc(-c2ccccc2)n1/N=C/c1ccc(Cl)cc1 | -2 | -17 | 8 | -1 | -7
O=C(N[C@H](CO)[C@H](O)c1ccc([N+](=O)[O-])cc1)C(Cl)Cl | . | -9 | -5 | . | .
CC1CCCC(C)N1C(=O)CN1C(=O)C(C)(C)Oc2ccc(C(=O)NC3CCCCC3)cc21 (stereo not given) | 0 | -6 | 1 | 10 | -21
CN(C(=O)COC(=O)C12CC3CC(CC(C3)C1)C2)c1c(N)n(Cc2ccccc2)c(=O)[nH]c1=O | 0 | -12 | -3 | 6 | 47*
CC(C)N=c1scc(-c2cccs2)n1/N=C/c1ccc(O)c(O)c1O | 5 | 55* | ? | 4 | -8
Cc1ccc(S(=O)(=O)N2CCCc3cc(NS(=O)(=O)c4ccccc4)ccc32)cc1 | 1 | . | . | 4 | .
CC(C)NC(=O)c1nn(C)c2c1CS(=O)(=O)c1ccccc1-2 | 1 | . | . | 5 | .
CCOC(=O)N1N=C(CC)CC1(O)C(F)(F)F (stereo not given) | 0 | -10 | -3 | 38* | 5
Cc1c(Cl)cccc1NC(=O)Cn1c(=O)nc(-c2ccccc2)c2ccccc21 | 0 | . | . | 12 | .
O=C1Cc2ccccc2Sc2c(OCCN3CCCCC3)cccc21 | 2 | -32 | -9 | -18 | 80*
C=CCN(C(=O)c1csnn1)C(C(=O)NCc1ccc(F)cc1)c1ccccc1 (stereo not given) | 0 | -1 | 0 | 19 | 52*
COCCCNC(=O)CN(c1cc(Cl)ccc1OC)S(=O)(=O)c1ccc(C)c([N+](=O)[O-])c1 | 0 | -2 | -3 | 10 | 1
O=C1CSc2ccc(S(=O)(=O)NCc3ccc(F)cc3)cc2N1 | 1 | 3 | 0 | -3 | 4
COc1cccc(C(=O)O[C@H]2[C@H](Cc3ccccc3)NS(=O)(=O)[C@H]3C[C@@H]4C=C[C@]23O4)c1 | . | -3 | -3 | . | .
CCOC(=O)c1[nH]c(C)c(CCC(=O)NCc2ccc(CC)cc2)c1C | -1 | . | . | -5 | .
SMILES | D2 ag-1 | D2 PAM-1 | D2 ag-2 | D2 PAM-2 | D2 antag
Cc1cc(Cl)ccc1OCC(=O)NCCCn1ccnc1 | -1 | -23 | 0 | -12 | 5
CCOc1ccc(S(=O)(=O)NCCc2c(C)[nH]c3c(Cl)cccc23)cc1C | 0 | . | . | -5 | .
COc1ccc(S(=O)(=O)N2CCN(Cc3ccc4c(c3)OCO4)CC2)c2ccccc12 | 0 | -5 | -3 | -10 | 31*
COc1cc(Br)c(CCNC(=O)c2ccco2)cc1OC | 0 | -6 | -2 | -4 | 36*
Nc1ccccc1SCc1ccccc1 | 0 | -11 | -7 | -5 | 31*
CC(C)(C)c1ccc(O)c(N=Cc2cc(Br)ccc2O)c1 | 0 | 0 | -1 | 3 | 9
Cc1ccc(-c2noc(CCC(=O)NCCCN3CCN(c4cccc(Cl)c4)CC3)n2)cc1 | 0 | -44 | -5 | 8 | -18
CCOc1cc(/C=N/NC(=O)c2ccc(N(C)S(=O)(=O)c3ccccc3)cc2)ccc1OC | 1 | -3 | -1 | -4 | 31*
Cc1cccc(N2C(=O)c3cccc4c(N)ccc(c34)C2=O)c1 | 117* | 2 | 4 | 3 | 7
NC1=C(Cl)C(=O)c2ccc(S(N)(=O)=O)cc2C1=O | . | 58* | 6 | . | .
CCOC(=O)c1c(N)n(-c2ccccc2CC)c2nc3ccccc3nc12 | . | . | . | -9 | .
O=S(=O)(c1ccccc1)N1CCC(N2CCN(c3ccccc3)CC2)CC1 | 74* | . | . | -24 | 71*
Clc1cccc(N2CCN(CCNc3nc4ccccc4n4cnnc34)CC2)c1 | 4 | -16 | 3 | -21 | 42*
CN1CCN(c2nc(NCc3ccco3)nc(N)c2[N+](=O)[O-])CC1 | -1 | -24 | 0 | -24 | 77*
COc1cc2c(cc1CNC[C@H]1O[C@@H](n3ccc(N)nc3=O)[C@H](O)[C@@H]1O)OCO2 | . | 6 | -4 | . | .
O=C(CCCn1c(=O)c2cccn2c2cccnc21)Nc1ccccc1Br | . | . | . | 3 | .
CS(=O)(=O)N1CCC(C(=O)N2CCN(c3cccc(Cl)c3)CC2)CC1 | 0 | -4 | 3 | . | 7
CCCc1nn2c(=O)cc(COC(=O)c3cccs3)nc2s1 | 0 | . | . | 2 | .
Cc1ccc(CNCc2c(C(=O)O)c(C)n(Cc3ccc(C)cc3)c2C)cc1 | . | . | . | -1 | .
CC(=O)Nc1nonc1-c1nnc(SCC(=O)Nc2ccccc2)n1-c1ccccc1 | 0 | . | . | 12 | .
COc1ccc(-c2ccc(-c3noc(-c4ccccc4)n3)c(OC)n2)cc1 | 1 | -12 | -2 | -7 | 31*
CC1(C)C(=O)NC(=O)N1Cc1ccccc1 | 0 | -16 | -3 | -5 | 45*
O=C(Nc1ccc2c(c1)CCCN2C(=O)c1cccs1)c1ccccc1Cl | 1 | . | . | -3 | .
Cn1c(CN2CCCCC2)c(C#N)c2ccccc21 | -1 | -22 | -4 | -23 | 46*
CCc1ccc(OCC2c3cc(OC)c(OC)cc3CCN2C(=O)Cc2ccc(OC)c(OC)c2)cc1 (stereo not given) | . | . | . | 17 | .
